# Measurements taken from PubChem BioAssay AID743279 (National Center for Advancing Translational Sciences (NCATS), 2014).
# Screen size: about 360,000 compounds; about 17,000 (4.7%) were called active. Not shown: some 5% with an inconclusive outcome. Shown is part of a subset that was picked to be rich in actives. Values without a mark were called inactive. Rule as the data show it: active = activity change below about -50%; inconclusive = mostly about -30% to -49%; inactive = weaker than that.
# Test: qHTS for Inhibitors of Inflammasome Signaling: IL-1-beta AlphaLISA Primary Screen
# Conditions: THP-1 LPS/ATP IL-1B secretion, 16 h; at 57.5 µM, active compounds read low
# Outline: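 THP-1 cells pretreated 1 hr with compounds (up to 57.5 uM final), then stimulated with LPS (250 ng/mL final) plus ATP (1.25 mM final); secreted IL-1B measured by AlphaLISA after 16 hr, decreased signal indicating inhibition.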
# % is scaled to controls: 0 for no effect and ±100 for the full control effect.
row,SMILES,activity change
1,Cc1cc(C)c(S(=O)(=O)NCC(c2ccc3c(c2)OCO3)N2CCOCC2)c(C)c1 (stereo not given),0%
2,C[C@H]1CN([C@@H](C)CO)C(=O)CCCn2cc(nn2)CO[C@@H]1CN(C)S(=O)(=O)c1ccccc1C#N,4.98%
3,CCN(CC)c1ccc(C(=O)Nn2c(C)nc3ccccc3c2=O)cc1,18.5%
4,COc1cc(OC)cc(-c2nc3ccccc3c(=O)n2NC(=O)c2cccnc2Cl)c1,-0.823%
5,CS(=O)(=O)c1sc(C(=O)NC(=S)Nc2ccc(OC(F)(F)F)cc2)c2c1C=CCC2,21.9%
6,COC(=O)[C@@]1(Cc2ccc(F)cc2)[C@H]2c3cc(C(=O)N(C)C)n(CCc4c[nH]c5ccc(OC)cc45)c3C[C@H]2CN1C(=O)c1ccccc1,-25.7%
7,O=C(CC(CC(=O)c1ccccc1)c1ccco1)c1ccccc1,13.9%
8,COc1ccc(NS(=O)(=O)c2cccc(C(=O)NCCc3ccc(S(N)(=O)=O)cc3)c2)cc1,6.56%
9,Cc1cc(C)cc(OCC(=O)NCc2cc(C)nc3ccccc23)c1,14.8%
10,C/C(=N\Nc1ccc(Cl)nn1)c1ccccc1O,-63.2% (active)
11,Cc1c(NC(=O)C(=O)N/N=C/c2cccs2)c(=O)n(-c2ccccc2)n1C,-21.9%
12,CC1=C(C(=O)N2CCOCC2)CC(CC(=O)NCCN2CCOCC2)C(=O)N1CCC1=CCCCC1 (stereo not given),11.4%
13,CCCCn1nnnc1C(c1ccccc1)N1CCN(c2ccccc2OC)CC1 (stereo not given),-1.89%
14,COc1ccc(NS(=O)(=O)c2cc(C(=O)Nc3ccccc3C(=O)O)ccc2C)cc1,11.7%
15,c1ccc(C[C@H]2CNCCN2CCC23CC4CC(CC(C4)C2)C3)cc1,-74.5% (active)
16,CC1(C)CC(N2CCN(C(c3ccccc3)c3ccccc3)CC2)=CC(=[N+]2CCCCC2)C1,-71.2% (active)
17,Cc1c(C(=O)NCC(c2ccco2)N2CCCC2)oc2ccc(Cl)cc12 (stereo not given),-25.2%
18,Nc1cccc(-c2cc(-c3ccccc3)nc(-c3cccc(N)c3)n2)c1,-9.31%
19,C[C@H](NC(=O)[C@@H]1CCCN1C(=O)[C@@H]1CCCN1C(=O)c1ccccc1)c1ccccc1,9.38%
20,COc1ccc2oc(=O)c(C(=O)N3CCCc4ccccc43)cc2c1,-74% (active)
21,Cn1nc(-c2ccccc2)c2cc([N+](=O)[O-])ccc21,-13.7%
22,CC(C)(C)OC(=O)CNC(=O)c1[nH]cnc1C(=O)N[C@@H](CCCCN)C(=O)OC(C)(C)C,-12.6%
23,O=C(NCc1ccc(F)cc1)c1cc(C2CCCCN2C(=O)c2cccs2)on1 (stereo not given),-12.4%

row,SMILES,activity change
1,CC(C)(C)CC(C)(C)NCC(O)COCCOc1ccc(Br)cc1 (stereo not given),-99.4% (active)
2,COC(=O)c1cc(S(=O)(=O)NC2CCN(Cc3ccccc3)CC2)cn1C,-1.73%
3,CCOc1ccc(CCNC(=O)Nc2ccccc2)cc1OCC,30.9%
4,CCc1ccccc1OCC(=O)Nc1ccc2c(c1)OCCO2,-6.79%
5,Cc1ccc(C(=O)N/C(=C\c2cn(S(=O)(=O)N(C)C)c3ccccc23)C(=O)N2CCCC2)cc1,-17.6%
6,CC(C)(C)c1cc(P(=O)(c2ccccc2)c2ccccc2)ccc1O,-66.1% (active)
7,c1ccc2c(c1)OC1OC2Oc2ccccc21,10.9%
8,COC(=O)[C@@]12C[C@@H](CC(=O)N3CCCCC3)C(=O)N(Cc3ccc4c(c3)OCO4)C1=CCC(C)(C)C2,-13.6%
9,CSc1nnc2c(n1)OC(c1cn(C)c3ccccc13)N(C(C)=O)c1ccccc1-2 (stereo not given),0.333%
10,Cc1cc2ccccn2c1C(=O)c1cccc(S(=O)(=O)N2CCOCC2)c1,-17.1%
11,Cc1ccc2nc(NC(=O)CSc3nc(=O)n(CCCN(C)C)c4c3CCC4)sc2c1,-21.5%
12,O=C(CC1SC(=Nc2ccccc2)N(Cc2ccccn2)C1=O)Nc1cccc(Cl)c1 (stereo not given),-60.7% (active)
13,CC[C@@]12C(=O)N(c3ccccc3)C(=O)N1[C@H](c1ccc(Br)cc1)[C@@H]1C(=O)N(C(C)(C)C)C(=O)[C@@H]12,12%
14,Cc1ccc(S(=O)(=O)N(CC(=O)NN=C2CCN(C)CC2)c2ccc(F)cc2)cc1,31%
15,N#C/C(=C/c1ccc(N2CCOCC2)o1)C(=O)N1CCOCC1,-6.13%
16,C[C@H](NC(=O)CC[C@H]1O[C@@H](n2ccc(=O)[nH]c2=O)[C@H](O)[C@@H]1O)c1cccc2ccccc12,0%
17,CCOC(=O)COn1c(=O)c(-c2ccc(OCC)cc2)[n+]([O-])c2ccccc21,4.15%
18,CCOC(=O)C1=CCC2C(=O)N(Cc3ccccc3)C(=O)C12 (stereo not given),3.12%
19,CN(c1ccc(O)cc1)c1nc(-c2cccnc2)cs1,40.3%
20,CC1(c2ccccc2)NC(=O)N(CC(=O)Nc2cc(Cl)ccc2N2CCOCC2)C1=O (stereo not given),1.47%
21,COCCN1CCN(C(=O)c2cc(COc3ccc(F)cc3Cl)on2)CC1,22.2%
22,CCOC(=O)Nc1ccc(S(=O)(=O)N(C)C(C)C)cc1,24%
